Where “and” joins values, the source holds several entries; their conditions need not be identical. Equal values may be shown once. Where a name gives a salt, the structure may show the parent alone.
Legend:
Experiment in all cases: cell viability relative to vehicle control; higher = less cytotoxic
Conditions in all cases: 10 µM
K562 = tested on: K562
In short: (§1)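 After removal of identity-inconsistent compounds, the Selleck bioactive, kinase and epigenetic probe libraries were screened on CRISPR-edited mutant clones and isogenic wild-type clones of four leukaemia lines. Plates were 384-well, each well holding 2000 cells in 50 µL medium and receiving a single 10 µM acoustically dispensed dose. CellTiter-Glo luminescence was read 48 h later, after the supernatant was taken off. Genedata Screener was used to express viability as percent of the on-plate vehicle control.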

MARIMO = tested on: MARIMO
In short: as §1

MOLM14 = tested on: MOLM14
In short: as §1

OCI-AML2 = tested on: OCI-AML2
In short: as §1

Structure (SMILES)	cell viability (K562; SRSF2 genotype: SRSF2 P95H/wt)	cell viability (K562; SRSF2 genotype: SRSF2 wt/wt)	cell viability (MARIMO; SRSF2 genotype: SRSF2 P95H/wt)	cell viability (MARIMO; SRSF2 genotype: SRSF2 wt/wt)	cell viability (MOLM14; SRSF2 genotype: SRSF2 P95H/wt)	cell viability (MOLM14; SRSF2 genotype: SRSF2 wt/wt)	cell viability (OCI-AML2; SRSF2 genotype: P95H/wt)	cell viability (OCI-AML2; SRSF2 genotype: wt/wt)
CCn1cc(C(=O)O)c(=O)c2cc(F)c(N3CCNCC3)nc21 [Enoxacin (Penetrex)]	111% and 106%	108%	109%	111%	105%	110%	112%	105%
O=C1C[C@@H]2[C@@H](CO)[C@H](O)C[C@@H]2O1 [Corey Lactone Diol]	110%	101%	105%	110%	102%	108%	101%	93.3%
CCc1ccc(OCc2ccccc2C(=O)Nc2ccc3nc(C)cc(N)c3c2)cc1	0.54% and 0.5%	0.47%	0.43%	0.59%	0.48%	0.57%	0.44%	0.53%
C/C(=C\CO)CCC[C@H](C)CCC[C@H](C)CCCC(C)C [Phytol]	97% and 93.1%	96%	89.1%	103%	85.5%	92.6%	80.5%	82.6%
COc1ccc2[nH]c(=O)oc2c1 [Coixol]	94.8% and 103%	95%	97.8%	96.3%	103%	98.2%	102%	93.9%
Cc1cc(=O)n(-c2ccccc2)n1C [Antipyrine]	97.8% and 87.7%	82.7%	86.2%	95.4%	88.1%	87.4%	84.8%	93.4%
Oc1ccc(OC2CCCCO2)cc1 (centres undefined) [Deoxyarbutin]	104% and 99.3%	105%	84.6%	93.3%	83.3%	81.9%	87.4%	83.2%
N#CC(=C(/N)Sc1ccccc1N)/C(C#N)=C(\N)Sc1ccccc1N	70.5% and 77.5%	72.7%	38.2%	37.1%	54.9%	57.2%	48.9%	48.1%
O=C(/C=C/N1C[C@H]2C[C@@H]1CN2c1ccccn1)c1ccccc1O	93.1% and 98%	97.1%	95.5%	96.5%	102%	99.2%	104%	105%
CC(NC(=O)C(Cc1ccccc1)NC(=O)OCc1ccccc1)C(=O)CF (centres undefined)	102% and 101%	96%	92.9%	111%	94.3%	101%	98.8%	94.9%
Cc1cc(-c2nc(-c3ccc(OC(F)(F)F)cc3)no2)nn1Cc1ccnc(N2CCN(C3CC3)CC2)c1	61.8% and 46.9%	54.1%	63%	53.7%	63.5%	51.8%	52.2%	46.9%
CCOc1cc([C@@H](CS(C)(=O)=O)N2C(=O)c3cccc(NC(C)=O)c3C2=O)ccc1OC	102% and 98.7%	94.5%	99.5%	92.5%	98%	94.9%	90.1%	94.7%
CC1(C)O[C@H]2CC(=O)OC[C@]23[C@H]2CC[C@@]4(C)[C@H](c5ccoc5)OC(=O)[C@H]5O[C@]54[C@]2(C)C(=O)C[C@@H]13 [Limonin]	98% and 110%	109%	97.3%	109%	102%	109%	111%	102%
COC(=O)C1=C(C#N)NC(C)=C(C(=O)OC(C)C)C1c1cccc([N+](=O)[O-])c1 (centres undefined) [Nilvadipine (ARC029)]	81.2% and 85.3%	80.7%	76%	79.7%	80.9%	84.7%	103%	97.2%
Cc1[nH]c2ccccc2c1C1=C(NCCc2ccc(F)cc2)C(=O)N(C)C1=O	97% and 105%	102%	94.9%	100%	99.4%	105%	100%	89.8%
CN(C)CCN1C(=O)c2cccc3cc(N)cc(c23)C1=O [Amonafide]	33.8% and 37.6%	32.1%	7.66%	10.7%	0.3%	0.27%	0.94%	2.97%
Cn1ncc(Cl)c1-c1cc(C(=O)N[C@H](CN)Cc2ccc(F)c(F)c2)oc1Cl	73.1% and 71.1%	79.8%	64.1%	59.3%	31.9%	31.4%	51.1%	50.4%
O[C@@H]1CO[C@H]2[C@@H]1OC[C@@H]2O [Isosorbide]	102% and 111%	105%	107%	104%	99.6%	105%	118%	99.5%
COC(=O)[C@H](Cc1ccccc1)NC(=O)[C@@H](N)CC(=O)O [Aspartame]	101% and 92.2%	91.6%	102%	101%	98.8%	97.1%	93.6%	92.1%
Nc1ccc(S(=O)(=O)Nc2ccccn2)cc1 [Sulfapyridine (Dagenan)]	94.3% and 101%	97.1%	97.7%	107%	103%	100%	106%	97.6%
O=C1CCc2ccc(OCCCCN3CCN(c4cccc(Cl)c4Cl)CC3)cc2N1 [Aripiprazole (Abilify)]	90.5% and 93%	93.2%	86.8%	80.1%	86.5%	98%	47.1%	75.5%
COc1cc2c(cc1OC)-c1c(C)c3ccc(OC)c(OC)c3c[n+]1CC2 [Dehydrocorydalin]	88.3% and 96%	90.6%	94%	96%	94.8%	95.6%	79.8%	84.1%

Structure (SMILES)	cell viability (K562; SRSF2 genotype: SRSF2 P95H/wt)	cell viability (K562; SRSF2 genotype: SRSF2 wt/wt)	cell viability (MARIMO; SRSF2 genotype: SRSF2 P95H/wt)	cell viability (MARIMO; SRSF2 genotype: SRSF2 wt/wt)	cell viability (MOLM14; SRSF2 genotype: SRSF2 P95H/wt)	cell viability (MOLM14; SRSF2 genotype: SRSF2 wt/wt)	cell viability (OCI-AML2; SRSF2 genotype: P95H/wt)	cell viability (OCI-AML2; SRSF2 genotype: wt/wt)
O=C(O)c1ccc(O)c(O)c1 [Protocatechuic acid]	101% and 97.7%	93.3%	93.1%	96.1%	96.8%	103%	98.4%	104%
Cn1cnc([N+](=O)[O-])c1Sc1ncnc2[nH]cnc12 [Azathioprine (Azasan, Imuran)]	53.6% and 63.6%	34.8%	82.2%	87.2%	85.2%	81.8%	87.7%	92%
O=C(Nc1ccc(O)c(C(=O)O)c1)c1cccc(NC(=O)c2ccco2)c1	103% and 105%	99.4%	97.2%	100%	104%	102%	105%	105%
CCN(CC)Cc1cc(Nc2ccnc3cc(Cl)ccc23)ccc1O [Amodiaquine hydrochloride]	80.3% and 76.8%	74%	61%	67.4%	40.2%	31.1%	39%	33.4%
O=C(O)Cn1nnc(-c2cc(N3CCC(Oc4cc(F)ccc4Br)CC3)no2)n1	106% and 102%	110%	101%	104%	103%	103%	101%	103%
O=[N+]([O-])c1cn2c(n1)OC[C@@H](OCc1ccc(OC(F)(F)F)cc1)C2	94.3% and 98.1%	91.8%	92.7%	101%	97.8%	97.5%	98.9%	99.5%
CCC[C@@H]1C[C@@H](C(=O)N[C@@H]([C@H]2O[C@H](SC)[C@H](O)[C@@H](O)[C@H]2O)[C@H](C)Cl)N(C)C1 [Clindamycin]	96.3% and 99.1%	103%	104%	106%	95.3%	99.8%	113%	98.9%
CN[C@@H](C)C(=O)N[C@H]1CN(C(=O)CC(C)C)CC[C@H]2CC[C@@H](C(=O)NC(c3ccccc3)c3ccccc3)N2C1=O	69.6% and 74.7%	72.8%	64.5%	46.6%	0.57%	0.76%	60.2%	39.2%
[F][Ti]([F])([F])[F] [Titanium tetrafluoride]	102% and 89.4%	98.7%	99.2%	105%	97.3%	102%	98.9%	99%
COc1c(O)cc2c(c1O)[C@@H]1O[C@H](CO)[C@@H](O)[C@H](O)[C@H]1OC2=O [Bergenin (Cuscutin)]	100% and 84%	86.1%	89.2%	99%	85.6%	91.9%	91%	94.1%
C=C(C)[C@@H]1CC[C@]2(C(=O)O)CC[C@]3(C)[C@H](CC[C@@H]4[C@@]5(C)CCC(=O)C(C)(C)[C@@H]5CC[C@]43C)[C@@H]12 [Betulonic acid]	45.2% and 68%	61.4%	34.2%	20.9%	43.6%	32.2%	29.6%	17.1%
Cc1cc(C(C)Nc2ccccc2)c2nc(N3CCOCC3)cc(=O)n2c1 (centres undefined)	92.6% and 97.6%	93.3%	90.7%	90.4%	70.9%	69%	73.4%	76.6%
C=C(C)[C@@H]1CC[C@]2(C(=O)O)CC[C@]3(C)[C@H](CC[C@@H]4[C@@]5(C)CC[C@H](OC(=O)CC(C)(C)C(=O)O)C(C)(C)[C@@H]5CC[C@]43C)[C@@H]12 [Bevirimat]	102% and 101%	99.7%	107%	107%	106%	103%	97%	108%
CC12CCC(CC1=O)C2(C)C (stereo not drawn) [(+)-Camphor]	94.2% and 102%	101%	96.2%	99.9%	99.3%	99.8%	103%	92.2%
C/C(=C\C(=O)Nc1ccccc1C(=O)O)c1ccc2ccccc2c1	101% and 90.8%	106%	84.3%	98.2%	88.5%	92.8%	95.1%	93.6%
O=C1CCC[C@@H]2[C@H]3CCC[N+]4([O-])CCC[C@@H](CN12)[C@@H]34 (some centres undefined) [Oxymatrine (Matrine N-oxide)]	105% and 96.8%	99%	101%	98.9%	100%	98.2%	97.7%	96.5%
CC[C@@H]1C(=O)N(C)c2cnc(Nc3ccc(C(=O)NC4CCN(C)CC4)cc3OC)nc2N1C1CCCC1	1.43% and 2.65%	1.81%	6.52%	5.37%	0.17%	0.13%	0.53%	2.92%
CCS(=O)(=O)c1cccc(-c2cc(C(=O)NC3CCN(C)CC3)c(C)c3[nH]c4ncc(C)cc4c23)c1	29% and 32.2%	21.9%	11.9%	7.33%	2.91%	2.2%	4.55%	11.1%
O=C(Nc1ccccc1)N1CCN(c2nc(-c3ccccc3)ns2)CC1	79.1% and 89.2%	91.6%	87%	92.7%	90.5%	99%	62.7%	70.3%
COc1cn(-c2ccc(-n3cccn3)cc2F)nc(-c2ccnn2-c2ccccc2)c1=O	103% and 105%	99.9%	97.5%	113%	107%	107%	106%	117%
CCCCCOc1ccc(-c2ccc(-c3ccc(C(=O)N[C@H]4C[C@@H](O)[C@@H](O)NC(=O)[C@@H]5[C@@H](O)[C@@H](C)CN5C(=O)[C@H]([C@@H](C)O)NC(=O)[C@H]([C@H](O)[C@@H](O)c5ccc(O)cc5)NC(=O)[C@@H]5C[C@@H](O)CN5C(=O)[C@H]([C@@H](C)O)NC4=O)cc3)cc2)cc1	77.8% and 78.3%	80.5%	95.7%	94.3%	82.7%	84.5%	77.5%	82.8%

Reference: the supplement of paper PMC10981050
